# According to PubChem BioAssay (EPA / NIEHS):
# Calls of active or inactive are those of the source. Rule for the calls: active = hit-call score of the fitted dose curve at least 0.9, where 1 is the maximum; inactive = score below 0.9.
# What was measured:
# Settings in all cases: mRNA level, 48 h; actives raise or lower the signal
# [1] = read-out: 3-Hydroxy-3-Methylglutaryl-CoA Synthase 2 (HMGCS2), HMGCS2 (gene 3158); test: LTEA_HepaRG_HMGCS2: Life Technologies and Expression Analysis (LTEA) Assay for 3-Hydroxy-3-Methylglutaryl-CoA Synthase 2 (HMGCS2) using HepaRG (AID 2283504)
# How it was run: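 This steatosis marker was read as HMGCS2 mRNA change in HepaRG cells treated 48 h with up to 100 uM chemical. Normalisation used housekeeping genes; activity in either direction was fitted relative to 0.5% DMSO vehicle.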
# [2] = read-out: Insulin Like Growth Factor 1 (IGF1), IGF1 (gene 3479); test: LTEA_HepaRG_IGF1: Life Technologies and Expression Analysis (LTEA) Assay for Insulin Like Growth Factor 1 (IGF1) using HepaRG (AID 2283506)
# How it was run: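 Differentiated HepaRG cells in serum-free induction medium, exposed 48 h in duplicate to 8 half-log concentrations up to 100 uM in 0.5% DMSO. IGF1 mRNA by Fluidigm qRT-PCR, normalised to ACTB, GAPDH and POLR2A.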
# [3] = read-out: Interleukin 6 (IL6), IL6 (gene 3569); test: LTEA_HepaRG_IL6: Life Technologies and Expression Analysis (LTEA) Assay for Interleukin 6 (IL6) using HepaRG (AID 2283509)
# How it was run: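 HepaRG, ~100,000 cells/well, 48 h pre-culture; serum-free induction medium; cmpd 8-pt half-log from 100 uM, 0.5% DMSO, duplicate, 48 h. Lysis in RLT, TaqMan qRT-PCR; gain or loss vs DMSO.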
# [4] = read-out: Potassium channel subfamily K member 1 (KCNK1), KCNK1 (gene 3775); test: LTEA_HepaRG_KCNK1: Life Technologies and Expression Analysis (LTEA) Assay for Potassium channel subfamily K member 1 (KCNK1) using HepaRG (AID 2283511)
# How it was run: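 Gain or loss of KCNK1 mRNA is the read-out, quantified by qRT-PCR against three housekeeping genes after 48 h chemical treatment of human HepaRG liver cells. Concentrations ran from 100 uM downward in half-log steps, vehicle 0.5% DMSO.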
# [5] = read-out: Keratin 19 (KRT19), KRT19 (gene 3880); test: LTEA_HepaRG_KRT19: Life Technologies and Expression Analysis (LTEA) Assay for Keratin 19 (KRT19) using HepaRG (AID 2283512)
# How it was run: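 Readout is qRT-PCR of KRT19 mRNA, normalized to ACTB, GAPDH and POLR2A, from HepaRG cells treated 48 h with eight-point half-log dilutions topping at 100 uM. Activity in either direction is scored relative to 0.5% DMSO vehicle.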
# [6] = read-out: JUN Transcription Factor, JUN (gene 3725); test: LTEA_HepaRG_JUN: Life Technologies and Expression Analysis (LTEA) Assay for JUN Transcription Factor using HepaRG (AID 2283513)
# How it was run: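 HepaRG cells, 48 h post-plating, exposed 48 h in serum-free induction medium to 8-point half-log series (top 100 uM, 0.5% DMSO), duplicate; mRNA by qRT-PCR (TaqMan, Fluidigm), normalized to ACTB/GAPDH/POLR2A; bidirectional fit vs DMSO.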
# [7] = read-out: Lipase C (LIPC), LIPC (gene 3990); test: LTEA_HepaRG_LIPC: Life Technologies and Expression Analysis (LTEA) Assay for Lipase C (LIPC) using HepaRG (AID 2283514)
# How it was run: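 Read-out is LIPC transcript level by TaqMan qRT-PCR, normalized to three housekeeping genes, after 48 h chemical treatment of human HepaRG liver cells. Curves span eight concentrations topping at 100 uM; activity in either direction scored relative to 0.5% DMSO.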
# [8] = read-out: Lipoprotein lipase (LPL), LPL (gene 4023); test: LTEA_HepaRG_LPL: Life Technologies and Expression Analysis (LTEA) Assay for Lipoprotein lipase (LPL) using HepaRG (AID 2283515)
# How it was run: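 Read-out is LPL transcript level by qRT-PCR, normalized to three housekeeping genes and fitted bidirectionally against the DMSO control. Human HepaRG cells received chemicals for 48 h at up to 100 uM.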
# [9] = read-out: matrix metalloproteinase-10 (MMP10), MMP10 (gene 4319); test: LTEA_HepaRG_MMP10: Life Technologies and Expression Analysis (LTEA) Assay for matrix metalloproteinase-10 (MMP10) using HepaRG (AID 2283517)
# How it was run: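 Gain or loss of MMP10 mRNA is fitted relative to the 0.5% DMSO vehicle. The human hepatic line HepaRG receives a 48-hour serum-free exposure, in duplicate, with a maximum concentration of 100 uM.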
# [10] = read-out: MYC, MYC (gene 4609); test: LTEA_HepaRG_MYC: Life Technologies and Expression Analysis (LTEA) Assay for MYC using HepaRG (AID 2283518)
# How it was run: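 Expression changes were scored by TaqMan qRT-PCR with ACTB, GAPDH and POLR2A normalization. Cultures in serum-free induction medium received duplicate 8-point concentration series, highest 100 uM, for 48 h; DMSO (0.5%) served as baseline.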
# [11] = read-out: Nuclear factor NF-kappa-B p105 subunit (Homo sapiens) (UniProt P19838); test: LTEA_HepaRG_NFKB1: Life Technologies and Expression Analysis (LTEA) Assay for Nuclear Factor Kappa B Subunit 1 (NFKB1) using HepaRG (AID 2283521);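 note: TaqMan qRT-PCR transcript normalised to ACTB GAPDH and POLR2A housekeeping genes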
# How it was run: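 NFKB1 transcript was measured by TaqMan qRT-PCR on Fluidigm arrays, normalised to three housekeeping genes and fitted in both directions against 0.5% DMSO. HepaRG cells were dosed in duplicate for 48 h in serum-free induction medium, eight half-log steps from 100 uM.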
# [12] = read-out: Protein phosphatase 2A (PPP2R4), PTPA (gene 5524); test: LTEA_HepaRG_PPP2R4: Life Technologies and Expression Analysis (LTEA) Assay for Protein phosphatase 2A (PPP2R4) using HepaRG (AID 2283522)
# How it was run: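 Differentiated human HepaRG cells in serum-free induction medium were exposed 48 h to 8 concentrations (top 100 µM, half-log steps, duplicate) in 0.5% DMSO. PPP2R4 mRNA was measured by TaqMan qRT-PCR, normalised to ACTB, GAPDH and POLR2A, and fitted bidirectionally versus DMSO.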
# [13] = read-out: Phosphatase and tensin (PTEN), PTEN (gene 5728); test: LTEA_HepaRG_PTEN: Life Technologies and Expression Analysis (LTEA) Assay for Phosphatase and tensin (PTEN) using HepaRG (AID 2283523)
# How it was run: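 Read-out is PTEN transcript level by multiplexed TaqMan qRT-PCR after 48 h chemical treatment of human HepaRG cultures in serum-free induction medium. Concentrations spanned 100 uM downward in half-log steps, 0.5% DMSO throughout; activity fitted in both directions against vehicle.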
# [14] = read-out: HGF (gene 3082); test: LTEA_HepaRG_HGF: Life Technologies and Expression Analysis (LTEA) Assay for Hepatocyte Growth Facto (HGF) using HepaRG (AID 2283505)
# How it was run: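 Using HepaRG monolayers kept in 0.5% DMSO, chemicals were tested in duplicate over eight half-log concentrations from 100 uM for 48 h. Endpoint: HGF mRNA change relative to DMSO, normalized to ACTB/GAPDH/POLR2A.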
# [15] = read-out: Intercellular Adhesion Molecule 1 (ICAM1), ICAM1 (gene 3383); test: LTEA_HepaRG_ICAM1: Life Technologies and Expression Analysis (LTEA) Assay for Intercellular Adhesion Molecule 1 (ICAM1) using HepaRG (AID 2283507)
# How it was run: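 Using the human liver line HepaRG, compounds are tested in duplicate over 48 h at concentrations up to 100 uM. Expression is determined by TaqMan qRT-PCR, normalized to endogenous controls, and analysed relative to 0.5% DMSO vehicle.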
# [16] = read-out: Insulin-like growth factor-binding protein 1 (IGFBP1), IGFBP1 (gene 3484); test: LTEA_HepaRG_IGFBP1: Life Technologies and Expression Analysis (LTEA) Assay for Insulin-like growth factor-binding protein 1 (IGFBP1) using HepaRG (AID 2283508)
# How it was run: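 HepaRG, 48 h, 8 conc. (max 100 uM, half-log), duplicates, 0.5% DMSO. Readout: TaqMan qRT-PCR, ACTB/GAPDH/POLR2A normalisation. Fit: bidirectional vs DMSO.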
# [17] = read-out: Interleukin 6 Receptor (IL6R), IL6R (gene 3570); test: LTEA_HepaRG_IL6R: Life Technologies and Expression Analysis (LTEA) Assay for Interleukin 6 Receptor (IL6R) using HepaRG (AID 2283510)
# How it was run: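 Differentiated HepaRG cells, plated 48 h, then exposed in duplicate for 48 h in serum-free induction medium to 8 half-log concentrations (top 100 uM, 0.5% DMSO). IL6R mRNA measured by TaqMan qRT-PCR, normalized to ACTB/GAPDH/POLR2A; bidirectional fit vs DMSO.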
# [18] = read-out: MicroRNA 122 (MIR122), gene 406906; test: LTEA_HepaRG_MIR122: Life Technologies and Expression Analysis (LTEA) Assay for MicroRNA 122 (MIR122) using HepaRG (AID 2283516); note: the transcript read is the microRNA miR-122
# How it was run: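 Differentiated human HepaRG cells in serum-free induction medium exposed 48 h to 8 half-log concentrations from 100 uM in 0.5% DMSO, duplicate. MIR122 quantified by Fluidigm TaqMan qRT-PCR, normalised to ACTB, GAPDH, POLR2A; fold change fitted bidirectionally versus DMSO.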
# [19] = read-out: Paternally Expressed 10 (PEG10), PEG10 (gene 23089); test: LTEA_HepaRG_PEG10: Life Technologies and Expression Analysis (LTEA) Assay for Paternally Expressed 10 (PEG10) using HepaRG (AID 2283520)
# How it was run: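 Differentiated HepaRG cells exposed 48 h in serum-free induction medium to eight half-log concentrations topping at 100 uM, 0.5% DMSO, in duplicate. PEG10 mRNA quantified by TaqMan qRT-PCR, normalized to ACTB, GAPDH and POLR2A; bidirectional fit versus DMSO.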
# Chain of Nuclear factor NF-kappa-B p105 subunit (Homo sapiens) (P19838 whole entry, looked up): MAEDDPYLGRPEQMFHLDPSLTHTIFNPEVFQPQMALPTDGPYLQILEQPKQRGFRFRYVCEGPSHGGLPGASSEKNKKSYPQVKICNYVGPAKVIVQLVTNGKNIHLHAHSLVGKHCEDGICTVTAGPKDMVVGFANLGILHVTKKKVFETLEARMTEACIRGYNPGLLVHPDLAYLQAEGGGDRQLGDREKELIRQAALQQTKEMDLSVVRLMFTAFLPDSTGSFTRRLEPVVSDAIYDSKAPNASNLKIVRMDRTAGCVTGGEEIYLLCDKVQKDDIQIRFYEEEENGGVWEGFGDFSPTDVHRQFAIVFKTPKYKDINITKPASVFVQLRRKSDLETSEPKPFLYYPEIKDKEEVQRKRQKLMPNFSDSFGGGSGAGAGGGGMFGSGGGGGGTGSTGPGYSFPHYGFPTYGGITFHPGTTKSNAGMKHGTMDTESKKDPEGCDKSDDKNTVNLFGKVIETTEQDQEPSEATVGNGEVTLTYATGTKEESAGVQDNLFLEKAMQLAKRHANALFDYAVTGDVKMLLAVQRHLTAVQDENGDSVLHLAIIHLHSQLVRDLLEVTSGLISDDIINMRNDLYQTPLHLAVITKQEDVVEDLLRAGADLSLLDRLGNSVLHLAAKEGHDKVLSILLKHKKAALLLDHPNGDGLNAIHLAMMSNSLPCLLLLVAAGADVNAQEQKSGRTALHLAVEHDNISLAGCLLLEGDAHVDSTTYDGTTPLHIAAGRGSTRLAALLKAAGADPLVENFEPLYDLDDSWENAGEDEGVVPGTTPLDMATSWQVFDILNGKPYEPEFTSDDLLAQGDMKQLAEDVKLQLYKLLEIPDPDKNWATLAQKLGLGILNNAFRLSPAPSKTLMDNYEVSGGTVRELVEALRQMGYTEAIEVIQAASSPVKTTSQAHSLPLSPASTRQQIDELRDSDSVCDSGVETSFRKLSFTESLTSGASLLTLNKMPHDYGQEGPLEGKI
smiles,measurement,setting,value
O=c1[nH]c2ccc(S(=O)CCN3CCC(Cc4ccc(F)cc4)CC3)cc2o1 (stereo not given),AC50,[1],74.7 µM (active)
same,outcome,[2],inactive
same,AC50,[3],63 µM (active)
same,outcome,[4],inactive
same,AC50,[5],67.3 µM (active)
same,outcome,[6],inactive
same,AC50,[7],82 µM (active)
same,AC50,[8],59.5 µM (active)
same,outcome,[9],inactive
same,AC50,[10],17.3 µM (active)
same,outcome,[11],inactive
same,outcome,[12],inactive
same,outcome,[13],inactive
CC(=O)c1ccc2c(c1)[C@H](NC(=O)c1ccc(F)cc1)[C@@H](O)C(C)(C)O2,outcome,[14],inactive
same,outcome,[2],inactive
same,outcome,[15],inactive
same,outcome,[16],inactive
same,outcome,[3],inactive
same,outcome,[17],inactive
same,outcome,[4],inactive
same,outcome,[5],inactive
same,outcome,[6],inactive
same,outcome,[7],inactive
same,outcome,[8],inactive
same,outcome,[18],inactive
same,outcome,[9],inactive
same,outcome,[10],inactive
same,outcome,[19],inactive
same,outcome,[12],inactive
same,outcome,[13],inactive
CC(C)=CCCC(C)CCO (stereo not given),outcome,[1],inactive
same,outcome,[2],inactive
same,outcome,[16],inactive
same,outcome,[3],inactive
same,outcome,[4],inactive
same,outcome,[5],inactive
same,outcome,[6],inactive
same,outcome,[7],inactive
same,outcome,[8],inactive
same,outcome,[9],inactive
same,outcome,[10],inactive
same,outcome,[19],inactive
same,outcome,[11],inactive
same,outcome,[12],inactive
same,outcome,[13],inactive
